Drawing on PubChem BioAssay AID1030 (National Center for Advancing Translational Sciences (NCATS), 2008), this text covers Potency and activity, negative = inhibition for 69 molecules.

SMILES strings stand for the structures. Screen size: about 220,000 compounds; about 16,000 (7.3%) were called active. Roughly 25% stayed inconclusive and do not appear here. Calls follow the shape of the dose curve; as a rule, active = well fitted inhibition curve with a large enough effect (not every such curve was filed as active); inconclusive = small, poorly fitted or top-dose-only effect, or another doubt; inactive = no such curve, though single readings can be large or run the other way. What follows is part of a selection rich in actives, with near analogues and random picks from the rest. A call without a number means that no potency is given here.
Potency is read from the fitted curve at half-maximal effect.

Sequence of Aldehyde dehydrogenase 1A1 (Homo sapiens) (P00352 whole entry, looked up): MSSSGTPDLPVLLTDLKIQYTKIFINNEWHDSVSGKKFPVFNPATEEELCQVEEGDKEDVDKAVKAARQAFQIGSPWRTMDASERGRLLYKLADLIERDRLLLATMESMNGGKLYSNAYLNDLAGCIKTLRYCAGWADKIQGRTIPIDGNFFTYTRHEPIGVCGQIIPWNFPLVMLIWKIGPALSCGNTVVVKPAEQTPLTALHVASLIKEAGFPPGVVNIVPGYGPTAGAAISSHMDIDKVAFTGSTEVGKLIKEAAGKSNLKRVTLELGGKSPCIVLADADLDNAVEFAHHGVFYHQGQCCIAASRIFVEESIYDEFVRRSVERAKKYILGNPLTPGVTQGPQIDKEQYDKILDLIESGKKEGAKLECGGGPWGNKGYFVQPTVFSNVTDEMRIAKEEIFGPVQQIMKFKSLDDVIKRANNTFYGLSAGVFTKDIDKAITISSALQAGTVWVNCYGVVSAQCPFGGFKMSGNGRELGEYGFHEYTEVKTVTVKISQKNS

This test has as its target Aldehyde dehydrogenase 1A1 (Homo sapiens) (UniProt P00352). The experiment in a line: qHTS Assay for Inhibitors of Aldehyde Dehydrogenase 1 (ALDH1A1). Particulars: Purified ALDH1A1, NADH fluorescence, propionaldehyde substrate; series mostly up to 75.3 µM.
For `Cc1c(C(N)=O)sc2ncn(CCOc3ccccc3)c(=O)c12`, the Potency entry was “inactive”.

Turning to `CCCCn1nc(C(=O)OCC(=O)Nc2sccc2C(N)=O)c2ccccc2c1=O`, the Potency result is “inactive”. Regarding `Cc1ccc(Oc2ccc3c(c2)C(=O)N(c2cccc4cccnc24)C3=O)cc1`, the Potency is 11.2 µM (active). In the case of `CCC(=O)Nc1ccc(C(=O)N2CCN(C(=O)c3ccco3)CC2)cc1`, the Potency entry is “inactive”. With `CCCCNc1nc2c(c(=O)[nH]c(=O)n2C)n1CCOc1ccccc1`, the Potency entry was “inactive”. Still for that read-out and setting: the result for `COc1ccccc1C(=O)NNC(=O)c1ccc(NC(=O)c2ccccc2)cc1` reads “inactive”. The same measure, in the same setting: the result for `O=C(c1ccc(F)cc1)C1CCN(Cc2cn[nH]c2-c2ccccc2)CC1` reads “inactive”; that for `CC(C)(C)C1CCC(C(=O)Nc2cccnc2)CC1` (centres undefined), “inactive”. For the molecule `CC(C)(C)NC(=O)CN(C(=O)c1ccc(Cl)nc1)c1cccc2ccccc12`, the Potency entry is “inactive”.

`CC(=O)c1cc(C#N)c(N2CC(C)OC(C)C2)nc1C` (centres undefined): the Potency result is “inactive”. As to `O=C1c2ccccc2C(=O)N1CCCSc1ccccc1`, the activity, negative = inhibition is -6.74% [at 13.5 µM] (inactive). With `COCCN(Cc1nc(-c2ccc(C(F)(F)F)cc2)no1)C(C)C`, the Potency entry was “inactive”. Same read-out and setting: the result for `O=C1CS(=O)CN1c1ccc(Oc2ccccc2)cc1` (centres undefined) reads “inactive”; that for `CC[C@H](C)[C@@H](C(=O)N1CCNCC1)n1cc([C@@H](N)Cc2ccc(O)cc2)nn1`, “inactive”. Consider `O=C(CN1CCN(c2ccc(O)cc2)CC1)NC1CCCc2ccccc21` (centres undefined), for which the Potency was 11.2 µM (active). Still for that read-out and setting: the result for `CCc1nnc(NC(=O)CSc2nc3ccccc3c(=O)n2CCCOC)s1` reads “inactive”; that for `Cc1cccc(S(=O)(=O)CC(=O)Nc2nc(-c3ccccc3)cs2)c1`, “inactive”; that for `CN(C)c1nc(N)nc(CSc2nnnn2-c2cccc3ccccc23)n1`, 7.94 µM (active).

As to `Cc1cc(NC(=O)Nc2ccccc2[N+](=O)[O-])no1`, the Potency entry was “inactive”.

`COc1cc(NS(=O)(=O)c2ccc(NC(=O)CN3C(=O)c4ccccc4C3=O)cc2)ncn1`: the Potency result is “inactive”. Consider `Cc1ccc(Oc2cc(NC(=O)CCCn3nc(C)c([N+](=O)[O-])c3C)cc([N+](=O)[O-])c2)cc1`, for which the Potency result is “inactive”. On the same count and under the same terms, the result for `Cc1cc(C=O)c(C)n1-c1ccc(NC2CCCCC2)c([N+](=O)[O-])c1` reads 5.62 µM (active); that for `COc1ccc(-c2nn3c(-c4ccccc4)nnc3s2)cc1OC`, 25.1 µM (active). The same measure, in the same setting: the result for `C/C(CC(=O)Nc1ccc(C)cc1C)=N\NC(=O)C(C)C` reads “inactive”; that for `COc1ccc(C(=O)NNC(=O)c2cnccn2)cc1[N+](=O)[O-]`, “inactive”; that for `Cc1nn(CC(=O)Nc2ccc(C#N)cc2)c(C)c1[N+](=O)[O-]`, “inactive”. Still for that read-out and setting: the result for `Cc1ccc(NC(=O)C2CCCN(S(=O)(=O)c3c(C)noc3C)C2)c(C)c1` (centres undefined) reads “inactive”; that for `CCN(CC(=O)NC1CCS(=O)(=O)C1)S(=O)(=O)c1ccccc1` (centres undefined), “inactive”. For the molecule `CCOC(=O)C1=C(CN2CCc3ccccc32)NC(=O)NC1c1cccc([N+](=O)[O-])c1` (centres undefined), the Potency result was “inactive”. As to `COc1ccc(/C=N\NC(=O)c2sc(N)nc2C)cc1OC`, the Potency entry was “inactive”. Still for that read-out and setting: the result for `Cc1cc(OC(=O)c2ccccc2Cl)ccc1N1C(=O)CCC1=O` reads “inactive”; that for `COc1cc(CN2CCN(Cc3ccc(C)cc3)CC2)c([N+](=O)[O-])cc1OC`, 17.8 µM (active); that for `O=C(N/N=C/c1cc([N+](=O)[O-])ccc1O)/C(=C\c1cccs1)NC(=O)c1ccccc1`, “inactive”.

Turning to `Cc1cc(C)cc(NC(=S)NCCCN2CCOCC2)c1`, the Potency entry was “inactive”. Turning to `OCC1(CCOc2ccccc2)CCN(Cc2cn[nH]c2-c2ccccc2)CC1`, the Potency result is “inactive”.

Take `CCc1nnc(NS(=O)(=O)c2ccc(NS(=O)(=O)c3ccccc3)cc2)s1`: the Potency entry is “inactive”. On to `CCC(=O)Nc1ccc2c(c1)nc(CCN1CCN(C)CC1)n2C`, for which the Potency result is “inactive”. Still for that read-out and setting: the result for `COc1cc(NC(=O)c2cccs2)ccc1NC(=O)c1ccccc1Cl` reads “inactive”; that for `Cc1cc(F)ccc1S(=O)(=O)Nc1ncnc2scc(-c3ccc(F)cc3)c12`, “inactive”; that for `Cn1nnnc1SCC(=O)NNC(=O)c1ccc(Br)cc1`, “inactive”.

For `COCCN1C(=O)N[C@@H](CCc2ccccc2)[C@H](C(C)=O)[C@H]1C`, the activity, negative = inhibition was 3.4% [at 13.5 µM] (inactive).

Regarding `C=CCC(CC=C)(C(N)=O)c1ccccc1`, the Potency entry is “inactive”. Still for that read-out and setting: the result for `O=C(N/N=C/c1ccco1)c1ccc(C(=O)N/N=C/c2ccco2)o1` reads “inactive”; that for `COc1ccc(NS(=O)(=O)c2cc(NC(=O)C3CCCCC3)ccc2N2CCOCC2)cc1`, 2.51 µM (active); that for `COc1ccc(/C(C)=N/NC(=O)CCC(=O)Nc2ccc(Cl)cc2Cl)c(OC)c1`, “inactive”. The same measure, in the same setting: the result for `CCOc1cc(C2C(C(=O)OC(C)C)=C(C)NC3=C2C(=O)CCC3)cc([N+](=O)[O-])c1O` (centres undefined) reads “inactive”; that for `O=C(Cc1ccccc1)NNC(=O)C1CCN(c2ncccn2)CC1`, “inactive”. As to `c1ccc2c(c1)OCCOCCOCCO2`, the Potency result was “inactive”.

Regarding `O=C(NCc1ccco1)C1CCCN(S(=O)(=O)c2ccccc2)C1` (centres undefined), the Potency entry was “inactive”. On the same count and under the same terms, the result for `COc1ccccc1C(=O)Nn1c(-c2cccs2)nc2ccccc2c1=O` reads “inactive”.

On to `CN(Cc1ccccc1)C(=O)CCc1ccccc1`, for which the Potency entry is “inactive”. As to `CC(C)NC(=O)NC(=O)COC(=O)c1ccc(NC(=O)CC#N)cc1`, the Potency entry is “inactive”. Same read-out and setting: the result for `CCOC(=O)NCc1ccc2c(c1)OCO2` reads “inactive”.

`CCC(C)NC(=O)/C=C/c1ccc(S(=O)(=O)NCc2ccco2)cc1` (centres undefined): the Potency is 17.8 µM (active). Consider `Cc1ccc(-n2c(C)cc(C(=O)CSc3nnc4ccccn34)c2C)cc1`, for which the Potency entry was “inactive”. Take `O=C(CSc1nc2c(cnn2-c2ccc(F)cc2)c(=O)[nH]1)N1CCCCCC1`: the Potency is 0.126 µM (active). For the molecule `Cc1ccn(C(CC(=O)c2ccc(Br)cc2)C(=O)O)n1` (centres undefined), the Potency entry is “inactive”. Still for that read-out and setting: the result for `O=C(/C=C/c1ccc(N2CCOCC2)cc1)c1ccccc1` reads 31.6 µM (active). On the same count and under the same terms, the result for `CC(Sc1nncn1C)C(=O)Nc1cc(C(F)(F)F)ccc1N1CCOCC1` (centres undefined) reads “inactive”; that for `COc1ccc(NC2=CC(=S)NC(C)(C)C2)cc1`, “inactive”; that for `Cc1ccc(Nc2cc(=O)n(C3CCCCC3)c(=O)[nH]2)cc1C`, 1 µM (active). With `Nc1ccc(SCCN2C(=O)c3ccccc3C2=O)cc1`, the Potency entry is “inactive”. Take `C[N+]1(CC(O)COc2ccccc2)CCN(C(=O)c2ccc([N+](=O)[O-])cc2)CC1` (centres undefined): the Potency result is “inactive”. Turning to `Cc1cc(OCC(=O)NC2CCN(C)CC2)ccc1[N+](=O)[O-]`, the Potency entry was “inactive”.

On to `CC(OC(=O)c1ccccc1N1C(=O)C2C3CCC(C3)C2C1=O)C(=O)c1ccccc1` (centres undefined), for which the Potency result is “inactive”.

For `CCN(CC(=O)NCCc1ccccc1)S(=O)(=O)c1ccc(C)cc1`, the Potency result was “inactive”. Still for that read-out and setting: the result for `CCOC(=O)c1c(NC(=S)NC(=O)/C=C/c2cccs2)sc(C)c1C` reads “inactive”; that for `CCn1c(CNC(=O)c2ccc(OC)c(OC)c2)nnc1SCC(=O)Nc1ccccc1`, “inactive”.

In the case of `Cc1ccc(NC(=S)NC2CCCC2)cc1`, the Potency result was “inactive”.
